Source: PubChem BioAssay (National Center for Advancing Translational Sciences (NCATS))
A selection: hits, their analogues and other compounds. The true share with any hit is near 0.85%.
APEX1 inh – qHTS Assay for Inhibitors of the Human Apurinic/apyrimidinic Endonuclease 1 (APE1); Potency, µM (doses to about 65.8 µM), without a hit: at the highest dose activity change, negative = inhibition, usual class: inhibitors; actives 0.35% (n = 350,000); DNA repair nuclease/redox regulator APEX1 (Homo sapiens), P27695; recombinant APE1, TAMRA/BHQ-2 abasic DNA cleavage fluorescence;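 also: plate controls were vehicle for no effect and reference inhibitor for full effect; nearly all actives have a fitted effect of over 55% in size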
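Readout is kinetic fluorescence (ex 525, em 598 nm) from cleavage of 50 nM TAMRA/BHQ-2 THF abasic duplex by 0.75 nM APE1, compound added 15 min beforehand at RT.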
GLS inh – qHTS for Inhibitors of Glutaminase (GLS) | actives 0.21% (n = 410,000) | Glutaminase kidney isoform, mitochondrial (Homo sapiens), O94925 | GLS enzymatic activity, qHTS titration | Potency, µM (top dose mostly 45.5 µM), inactives show at the highest dose activity change, negative = inhibition, usual class: inhibitors
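Coupled fluorescence readout: glutamate oxidase/HRP/Amplex Red detect glutamate formed by hKGA from L-glutamine (1 mM solution added). Buffer 45 mM KH2PO4 pH 8.2, 0.02% Tween-20; reads at t0 and 30 min RT.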
BLM inh – qHTS Assay for Inhibitors of Bloom's syndrome helicase (BLM); AID 2528, 2010; actives 0.2% (n = 350,000); Potency, µM (highest dose often 56.1 µM), without a hit: top-dose activity change, negative = inhibition, hits mostly inhibitors; RecQ-like DNA helicase BLM (Homo sapiens), P54132; recombinant BLM DNA unwinding, fluorescence dequenching;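 also: plate controls were vehicle for no effect and no enzyme for full effect; nearly all actives have a fitted effect of over 35% in size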
Tb PGK inh – qHTS Assay to Find Inhibitors of Phosphoglycerate Kinase; PGK/GAPDH coupled, Kinase-Glo luminescence, 60 min; Phosphoglycerate kinase, glycosomal (Trypanosoma brucei brucei), P07378; actives 0.043% (n = 380,000); Potency, µM (doses to about 57.5 µM), without a hit: at the highest dose activity change, negative = inhibition, hits mostly inhibitors; also: nearly all actives have a fitted effect of over 60% in size
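Luminescent ATP detection (Kinase-Glo Plus) follows a 60-minute room-temperature incubation, with wells lacking PGK as controls. Buffer: 100 mM TEA (pH 7.6), 5 mM MgCl2, 0.01% Tween-20. Coupling enzyme GAPDH (100 nM final) supplies unstable 1,3-BPG in-well.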
TDP1 inh – qHTS Assay for Inhibitors of Tyrosyl-DNA Phosphodiesterase (TDP1). Potency, µM (doses to about 130 µM), without a hit: top-dose activity change, negative = inhibition, usual class: inhibitors. AID 485290, 2010. actives 0.28% (n = 350,000). recombinant TDP1, AlphaScreen DNA substrate cleavage. Tyrosyl-DNA phosphodiesterase 1 (Homo sapiens), Q9NUW8; also: nearly all actives have a fitted effect of over 40% in size
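Compounds were preincubated with Tdp1 (1 nM final) for 15 min at room temperature before substrate (15 nM final) started a 5 min reaction; beads (10 ug/ml final) were then added for 10 min before AlphaScreen detection.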
RECQ1 helicase – qHTS Assay for Inhibitors of RecQ-Like Dna Helicase 1 (RECQ1). Potency, µM (series often up to 57.3 µM), for the others: top-dose activity, negative = inhibition, usual class: inhibitors. AID 2549, 2010. actives 0.54% (n = 240,000). RECQ1 DNA unwinding, red fluorescence kinetic read;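 also: plate controls were vehicle for no effect and no enzyme for full effect; nearly all actives have a fitted effect of over 30% in size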
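RECQ1T1 50 nM; forked duplex (20 bp + 30-nt ss tails) 200 nM, ATP 2 mM final; pH 8.0, 2 mM MgCl2, 2.5 ug/ml poly(dI-dC); 15 min compound preincubation; discontinuous kinetic read over 2 h at RT.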
* = called active by the depositor; i = inactive; ? = inconclusive; . = no result given; ! = not confirmed by another sample; [ ] = another dose, or the depositor's remark. Calls follow the shape of the dose curve; as a rule, active = well fitted curve in the direction sought with a large enough effect; inconclusive = small, poorly fitted or top-dose-only effect, or another doubt; inactive = no such curve, though single readings can be large; an effect the other way counts as inactive or inconclusive. Unless noted, % is scaled to controls: 0 for no effect and ±100 for the full control effect; potency is read from the fitted curve at half-maximal effect.

SMILES	APEX1 inh	GLS inh	BLM inh	Tb PGK inh	TDP1 inh	RECQ1 helicase
O=c1c2cccc(Cl)c2nc2n1Cc1ccccc1-2	2%	13µM*	-5%	i	-5%	0%
Cc1ccc(NC(=O)CSc2nc(-c3ccco3)nc3cc(=O)[nH]n23)c(Cl)c1	-1%	?	-5%	-19%	50µM*	.
CSCC[C@@H]1NC(=O)[C@@H](NC(=O)[C@H](CCCNC(=N)N)NC(=O)[C@H](CC(C)C)NC(=O)[C@H](CCSC)NC(=O)[C@H](CC(=O)O)NC(=O)[C@H](Cc2ccccc2)NC(=O)[C@@H](N)CC(=O)O)CSSC[C@@H](C(=O)N[C@@H](Cc2c[nH]c3ccccc23)C(=O)N[C@@H](CCC(N)=O)C(=O)N[C@@H](Cc2ccc(O)cc2)C(=O)O)NC(=O)[C@@H]2CCCN2C(=O)[C@H](CCCNC(=N)N)NC(=O)[C@H](Cc2ccccc2)NC(=O)[C@H](C(C)C)NC(=O)[C@H](CCCNC(=N)N)NC(=O)CNC(=O)[C@H](CC(C)C)NC1=O	3%	.	-2%	.	11%	-12%
CC(NC(=O)c1cnc2ccccc2n1)c1ccccc1 (configuration not stated)	-8%	-2%	-12%	-7%	.	.
COc1ccc(-c2ccc3c(c2)S(=O)(=O)c2cccc(C(=O)NCCOc4ccccc4Cl)c2C3=O)cc1OC	-22%	-3%	.	1%	28µM*	.
COc1cc(C(=O)O)c2c(c1C)OC(=O)c1c(C)cc(O)c(C=O)c1O2	.	5.6µM*	.	1%	.	.
Cc1coc2c(C)c3oc(=O)c(CCC(=O)N[C@@H](C)C(=O)N[C@@H](Cc4ccccc4)C(=O)O)c(C)c3cc12	13µM*	?	-6%	?	.	.
N#Cc1ccc(Nc2nn3c(=O)c4ccccc4nc3s2)cc1	-39%	.	.	.	.	.
CNC1=C(Br)C(=O)c2ccncc2C1=O	?	.	14µM*	.	1%	0%
CC(C)(C)n1ncc2c(=O)n(Cc3ccccc3C#N)cnc21	0%	.	.	.	.	.
Cc1c(-c2ccc(O)cc2)n(Cc2ccc(OCCN3CCCCCC3)cc2)c2ccc(O)cc12	.	0%	.	.	.	.
CC(/C=N/n1c(-c2cc(C)[nH]n2)n[nH]c1=S)=C\c1ccco1	-12%	56%	0%	-5%	0%	25µM*
C[c-]1[c-](C)[c-](C)[c-](C)[c-]1C.[Fe].c1cc2nccc(N3CCCC3)[c-]2c1 (configuration not stated)	2.8µM*!	13µM*!	?	?	7.9µM*!	6.3µM*!
C/C(=N/NC(=O)c1cc2ccccc2cc1O)C1C(=O)c2ccccc2C1=O	?	?	28µM*	?	-8%	?
CN1C(=O)S/C(=C/c2ccc(OCc3cccc(C(=O)O)c3)cc2)C1=O	-38%	-9%	2%	-12%	.	.
CCCCCC(O)c1ccc([C@H]2CCC(=O)[C@@H]2CCCCCCC(=O)O)cc1 (some centres not stated)	13%	.	1%	.	7%	-9%
c1nc(NCCc2cnc[nH]2)c2cc(-c3ccc4c(c3)OCO4)ccc2n1	.	.	.	.	9%	.
OC[C@@H]1[C@@H](c2ccccc2)C(c2ccccc2)=NN1c1ccccc1	-16%	17%	-10%[75.6 µM]	4%	-15%[56.1 µM]	-14%[81.1 µM]
O=c1c2ccccc2nc2sc(Nc3ccc(Br)cc3)nn12	-9%	.	.	.	.	.
Oc1cccc(-c2c3nc(c(-c4cccc(O)c4)c4ccc([nH]4)c(-c4cccc(O)c4)c4nc(c(-c5cccc(O)c5)c5ccc2[nH]5)CC4)C=C3)c1	.	6%	.	.	.	.
O=C(Nc1ccccc1)C1=C[C@H](c2csc3ccccc23)C[C@H](OCCCCO)O1	3%	19%	-5%	-8%	5%	40µM*
C#CCSc1nc2sc3c(c2c(=O)n1C)CCC3	9.5µM*	-18%	6%	?	.	.
O=C(O)c1ccccc1NS(=O)(=O)c1ccc(NN=Cc2cccc(Cl)c2)c([N+](=O)[O-])c1	?	-12%	.	?	0%	.
COC(=O)c1cc(F)c(S(=O)(=O)N2CCN(S(=O)(=O)c3ccc4c(c3)OCCO4)CC2)cc1F	.	.	.	.	0%	.
O=C(NCc1nnc(-c2cc3ccccc3[nH]2)o1)c1ccccc1	.	.	.	.	-2%	.
SMILES	APEX1 inh	GLS inh	BLM inh	Tb PGK inh	TDP1 inh	RECQ1 helicase
COc1ccc(S(=O)(=O)N2CCN(C(=O)c3ccc([N+](=O)[O-])o3)CC2)cc1	-4%[12.4 µM]	2%	-8%	-17%	45µM*	.
CCCC(=O)Nc1nc2nc(-c3ccccc3)cc(-c3ccccc3)n2n1	3%	4%	-3%	-7%	4%	-10%
CC(C)C[C@H](NC(=O)[C@@H]1CCCN1C(=O)[C@H](CO)NC(=O)[C@H](Cc1ccccc1)NC(=O)CNC(=O)[C@@H]1CCCN1C(=O)[C@@H]1CCCN1C(=O)[C@@H](N)CCCN=C(N)N)C(=O)O	0.5µM*	.	0%	.	7%	-4%
COC[C@@H](c1ccc(C(F)(F)F)cc1)N1CCN(C2(C)CCN(C(=O)c3c(C)ncnc3C)CC2)C[C@@H]1C	.	-1%	.	.	.	.
N#Cc1cnn(-c2nc(SCc3ccccc3)nc3sc4c(c23)CCCC4)c1N	-5%	1%	-7%	-8%	2%	7.9µM*
COc1ccc(C2c3c(N)nc(CCCc4ccccc4)nc3Oc3ccc4ccccc4c32)cc1OC (configuration not stated)	.	.	.	.	1%	.
O=c1oc2cc(O)ccc2c2oc3cc(O)ccc3c12	?	7.9µM*	?	-16%	-3%	32µM*
O=C(CNC(=O)c1ccccc1)N[C@H](C(=O)Nc1cc(C(F)(F)F)ccc1Cl)c1ccccc1	.	.	.	.	1%	.
Cc1cc(C)c(NC(=O)CSC2=Nc3ccccc3C3=NC(CC(=O)NCc4cccs4)C(=O)N23)c(C)c1 (configuration not stated)	.	11µM*	-7%	11%	-4%[12.3 µM]	.
C#CCC(Cc1cnc2nc(N)nc(N)c2n1)c1ccc(C(=O)N[C@@H](CCC(=O)O)C(=O)O)cc1 (some centres not stated)	.	-2%	.	.	.	.
c1ccc2c(c1)SCc1c-2[nH]c2ccccc12	-1%	.	-9%	.	19%	-12%
O=C(O)C1CSC(c2ccncc2)N1 (configuration not stated)	-3%	11%	3%	i	0%	1%
COc1ccc(-c2ccc3nnc(-c4ccccc4OC)n3n2)cc1OC	54%	.	.	.	.	.
Cc1ccc(C(=O)Nc2nnc(CC(=O)N/N=C/c3ccc(O)c(O)c3)s2)cc1	1.9µM*	15%	13µM*	?	.	.
CC(C)C1Nc2ccc(C(=O)O)cc2C2C=CCC21 (configuration not stated)	4%	219%	-7%	-6%	4%	13%
CC(=O)Nc1ccc(OC(F)(F)C(F)F)c(NC(C)=O)c1	0%	-1%	0%	.	3%	-3%
C=CCc1cc(F)c(S(=O)(=O)N2CCN(S(=O)(=O)c3ccc4c(c3)OCCO4)CC2)cc1F	.	.	.	.	-1%	.
CNC1=C(Cl)C(=O)c2ccncc2C1=O	?	.	18µM*	.	1%	-5%
O=C(O)c1ccc(Cl)c(S(=O)(=O)NCC2CCCO2)c1 (configuration not stated)	-1%	10µM*	1%	-6%	1%	-1%
CC1=CC23C(=O)C(C=C(CO)[C@@H](O)[C@]2(O)[C@H]1O)[C@H]1[C@@H](C[C@H]3C)C1(C)C (some centres not stated)	-4%	.	-4%	.	2%	-9%
